PubChem BioAssay AID1458 (National Center for Advancing Translational Sciences (NCATS), 2008)
About 5,900 (2.8%) of roughly 210,000 compounds were called active. Not shown: some 5% with an inconclusive outcome. Calls come from the whole dose curve; as a rule, active = well fitted activation curve with a large enough effect; inconclusive = small, poorly fitted or top-dose-only effect; inactive = no such curve, though single readings can be large or run the other way. For the sample, actives were picked, then their nearest neighbours and some compounds at random.

Test: qHTS Assay for Enhancers of SMN2 Splice Variant Expression; note: nearly all actives have a fitted effect of over 55% in size; for activity change, positive = activation: % of control where 0% means no effect
Details: HEK293 SMN2-luciferase splicing reporter, luminescence, 30-36 h; series mostly up to 46.1 µM; activity change, positive = activation: at the top concentration
Description: NIH Chemical Genomics Center [NCGC] NIH Molecular Libraries Probe Production centers Network [MLPCN] MLPCN Grant: R03 MH084179-01 Assay Submitter (PI): Elliot Androphy NCGC Assay Overview: Spinal muscular atrophy (SMA) is caused by insufficient levels of the survival motor neuron protein SMN. The SMN locus on chromosome 5q13 contains two inverted copies of SMN called SMN1 and SMN2 which are 99% identical at the amino acid level. SMN1 is a fully functional protein and SMN2 skips exon 7 90% of the time. Skipping of exon 7 produces non-functional protein product. 10% of the SMN2 protein includes exon 7 and is fully functional. In the SMA disease state, mutations in the SMN1 locus are the cause of the disease state. Because only 10% of SMN2 is of the fully functional form, it is not sufficient to overcome the deficiency produced by the loss of the SMN1 product. A therapy that either increase the amount of SMN2 product made or to increase the inclusion of exon 7 has been proposed for the treatment of SMA. We have designed an assay to identify small molecules that can increase the amount of functional SMN2 product by appending a luciferase reporter gene after the native SMN2 gene, such that inclusion of exon 7 in the expressed product places the luciferase sequence in frame, thus generating functional luciferase enzyme.
NCGC Assay Protocol Summary: This screen utilizes a luciferase reporter gene assay, combining the promoter and splicing based cassettes in tandem with the major portion of the native SMN2 cDNA, and then transfected into HEK293 cells. Compounds that increase luciferase signal presumably enhance expression of the functional SMN2 splice variant. Passaging media contained DMEM w/ glutamax (+phenol red) 10% FCS, 1x pen/strep, 200 ug/ml hygro, 1x sodium pyruvate. Assay media contained DMEM w/ glutamax (-phenol red) 10% FCS, 1x pen strep, 1x pyruvate Sequence, Parameter, Value, Description (1) Cells, […], 2000 cells/well, 1536 TC treated White solid bottom plate (2) Time, 10-12 hours, 37C 5% CO2 (3) Compound, 23 nl, MLSMR Library (4) Control Compound, 23 nL, Sodium butyrate st 4.5mM (final) conc (5) Time, 30-36 hours, 37C 5% CO2 (6) Reagent, 3 ul, One Glo (TM) from Promega (7) Time, 5-15 minutes, Room temp (8) Detector, Viewlux: luminescent read, 60 second integration, high speed 2x binning Keywords: Spinal muscular atrophy, SMA, SMN2, high throughput screening, MLSMR, MLPCN, NIH Roadmap, qHTS and NCGC
Potency is the fitted concentration of half-maximal effect.

Activity change, positive = activation, inactive:
COc1cccc(CNC(=O)c2cc(=O)[nH]c3ccc(S(=O)(=O)N4CCCCC4)cc23)c1 2.53%
CS(=O)(=O)NCc1ccc(C(=O)NCc2ccccc2)cc1 -3.72%
Cc1ccc(-c2nc(CS(=O)(=O)CC(=O)NCc3ccccc3Cl)c(C)o2)cc1 5.89%
Cc1cc(-n2nc(C)cc2C)n2nc(C)c(-c3ccccc3)c2n1 -15.7%
CC1CCN(C(=O)Cn2c(=O)n(-c3ccc(Cl)cc3)c(=O)c3c4c(sc32)CCC4)CC1 2.56%
Cc1cccc(CSc2nnc(NC(=O)CSc3nnc(C)s3)s2)c1 -6.2%
O=[N+]([O-])c1cc(C(F)(F)F)ccc1NN=C1CCCC1 5.28%
Cc1oc2ccc(O)c(CN3CCCCC3)c2c1C(=O)Nc1cccc(C(F)(F)F)c1 -3.24%
COc1ccc(S(=O)(=O)NCCSc2nnnn2-c2ccccc2)cc1 -43.5%
Cc1nn(Cc2ccccc2)c(Cl)c1C(=O)OC1CCOC1=O (configuration not stated) 15.5%
COc1ccc(NC(=O)CSc2nc(C)cs2)cc1 9.16%
COC(=O)c1cc(NC(=O)c2sc3ccccc3c2Cl)cc(C(=O)OC)c1 -2.69%
Cc1cccc(NC(=O)Nc2nnc(-c3ccccc3)o2)c1 -14%
O=C(/C=C\c1cn(-c2ccccc2)nc1-c1cccs1)N1CCOCC1 26.2%
COc1ccc(N(CC(=O)NCCc2ccc(Cl)cc2)S(=O)(=O)c2c(C)nn(C)c2C)cc1 -15.5%
c1ccc(C2=Nc3cccc4cccc(c34)N2)cc1 -6.88%
NS(=O)(=O)c1ccc(NC(=O)C(=O)Nc2ccc3nc4n(c(=O)c3c2)CCCCC4)cc1 0.304%
COc1ccc(OCC(=O)NNC(=O)c2cccc(C)c2)cc1 -31.7%
O=C(Nc1cccc(Cl)c1N1CCOCC1)c1ccc2c(c1)OCCO2 -0.872%
CCCCN(CC)C(=O)c1c[nH]c2ccc(S(=O)(=O)Nc3cccc(OC)c3)cc2c1=O 1.17%
CSc1ncccc1C(=O)Nc1nc2ccc(F)cc2s1 -21.2%
Cc1cccc(NC(=O)CN(c2ccc(C(C)C)cc2)S(=O)(=O)c2c(C)nn(C)c2C)c1C 3%
O=C(/C=C\c1ccc2c(c1)OCO2)NC1(C(=O)Nc2ccc3c(c2)OCCO3)CCCCC1 3.51%
CCc1cc2c(cc3c(=O)n(CC(=O)NCc4cccc(Cl)c4)nc(CC)n32)s1 -8.46%
COc1ccc(OCCCC(=O)NCCc2ccccc2)cc1 -4.84%
Cc1ccc(NN=C2C(=O)OC(C)(C)OC2=O)c(C)c1 29.2%
Cc1ccc(Nc2ccccc2N)cc1 11.1%
CCC(C(=O)Nc1cccc(Cl)c1C)n1nc(-c2ccc(C)cc2)ccc1=O (configuration not stated) -3.41%
Cc1ccc(-n2nc(C)c(/C=N/NC(=O)c3cccs3)c2Cl)cc1 20.2%
COc1ccc(CCNC(=O)c2cc(=O)c3c(C)cc(C)cc3o2)cc1OC 3.1%
N#Cc1c(NC(=O)CCCl)sc2c1CCCCC2 3.56%
N#Cc1ccc(-c2cccs2)nc1SCc1ccc(Br)cc1 0.274%
O=C(CCn1c(=O)c2ccccc2n(Cc2ccc(Cl)cc2)c1=O)NCc1ccc2c(c1)OCO2 10.9%
COc1cccc(C(=O)c2sc3nc(-c4ccccc4)cc(C(F)(F)F)c3c2N)c1 -9.67%
COc1cc(NS(=O)(=O)c2cccs2)cc(OC)c1 3.39%
O=C(c1ccc(Cl)cc1)n1nc(-c2cccnc2)nc1NCc1ccc(F)cc1 1.47%
CCOc1ccc(NC(=O)CC2C(=O)N(c3cccc(OC)c3)C(=O)N2C2CCCCC2)cc1 (configuration not stated) -1.25%
O=C(c1cccc2ccccc12)N1CCN(c2ccccc2F)CC1 -6.5%
Cc1ccc(/C=N\n2c(-c3ccccc3)n[nH]c2=S)s1 8.49%
Cc1cccc(C)c1OC(=O)CSc1nnc(-c2ccccc2)o1 -14.4%
N#CC(=C1CCCC1)c1nc(-c2ccc(Cl)cc2)cs1 37.8%
Brc1cccc(-c2nnn3c2nc(NC2CCCCC2)c2ccccc23)c1 -4.5%
Cc1cc(-c2ccccc2)n2nc(-c3ccccc3)cc2n1 -3.97%
CCOc1ccc2nc(Nc3nc4ccc(NC(C)=O)cc4s3)sc2c1 -9.63%
COc1ccc(N2CCN(C(=O)CSc3nc4cc(OC)c(OC)cc4cc3C#N)CC2)cc1 -2.77%
CSCCC(Nc1nc2ccccc2s1)C(=O)O (configuration not stated) 0.0276%
COc1ccc(CCN2C(=O)c3oc4cc(C)cc(C)c4c(=O)c3C2c2ccccc2F)cc1OC (configuration not stated) 4.2%
CC(=O)c1sc(N2C(=O)c3oc4ccccc4c(=O)c3C2c2ccc(C)cc2)nc1C (configuration not stated) -8.25%
Cc1ccc2nc(COc3ccc(N(C)S(=O)(=O)c4ccccc4)cc3)cc(=O)n2c1 -56.7%
CS(=O)(=O)c1ccc2nc(NC(=O)C3CCCCC3)sc2c1 -13%
COc1ccc(-c2cc(C(F)(F)F)nc(SCC(=O)N(C)Cc3ccccc3)n2)cc1OC -25.9%
c1ccc(CCc2nc(-c3ccncc3)no2)cc1 24%
CC(=O)N1CCc2cc(S(=O)(=O)NC(Cc3ccccc3)C(=O)NCc3ccc(C)cc3)ccc21 (configuration not stated) -2.94%

Potency, active:
COc1ccc(C(=O)n2nc(-c3ccc(Cl)cc3)nc2N)cc1OC 25.1 µM
CC(=C/c1ccccc1)/C=N/NC(=O)c1cc(C)oc1C 15.8 µM
O=C(NNC(=S)Nc1ccc(Br)cc1Cl)c1ccco1 12.6 µM
CC(C)(C)c1ccc(/C=C/C(=O)Nc2ncccn2)cc1 22.4 µM
Oc1ccc(/C=N/NC2=NCCCCC2)c(O)c1 12.6 µM
O=C(O)C1CCN(C(=O)OCc2ccccc2)CC1 17.8 µM
CC(C)(C)NC(=O)CSC(=Nc1ccccc1F)NC#N 20 µM
COc1cccc(OCCOc2cccc(/C=N/n3cnnc3)c2)c1 8.91 µM
CC(C)c1ccc(NC(=O)NC2CCCCC2)cc1 11.2 µM
CCOc1ccc(OCc2cccc(C(=O)N(CC)CC)c2)cc1 5.01 µM
COC(=O)c1cc(NC(=O)CC2C(=O)NCCN2C(=O)c2ccc(F)cc2)cc(C(=O)OC)c1 (configuration not stated) 10 µM
CCN1CCN(c2ccc(NC(=O)c3cnccn3)cc2)CC1 11.2 µM
COc1cc(/C=C/C2=CC(C)(C)NC(=S)N2)cc(OC)c1OC 11.2 µM
CCC(=O)NC(=Nc1nc2ccccc2s1)NC(=O)CC 10 µM
